Source: PubChem BioAssay (The Scripps Research Institute Molecular Screening Center)
LYPLA2 inh: LYPLA2 (human) inhibition in PME1 counter-screen. AID 2177. inhibition, % at 5.9 µM. O95372. recombinant LYPLA2, FP-Rh probe fluorescence polarization. hit rate 0.38% among 320,000;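 active means inhibition above the screen-wide mean plus 3 SD, limit set per campaign, cut at about 26% in these data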
LYPLA1 inh: LYPLA1 (human) inhibition in PME1 counter-screen | O75608 | hit rate 0.16% among 320,000 | recombinant LYPLA1, FP-Rh probe fluorescence polarization | inhibition, % at 5.9 µM;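 active means inhibition above the mean of all tested compounds plus 3 SD, set per campaign, cut at about 14% in these data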;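 further: inhibitors block serine hydrolase probe labeling of LYPLA1 so polarization falls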
GSTO1 counter: counter-screen for RBBP9 inhibitors: inhibitors of human GSTO1; hit rate 1.1% among 300,000; inhibition, % at 5.96 µM; recombinant GSTO1, activity-based probe fluorescence polarization;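 active means inhibition above the campaign mean inhibition plus 3 SD, cut at about 35% in these data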
Fam108B counter: Fam108B inhibition, counter-screen for RBBP9 inhibitors | recombinant Fam108B, FP-Rh probe fluorescence polarization | inhibition, % at 9.51 µM | hit rate 0.33% among 300,000;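 active means inhibition above the screen mean inhibition plus 3 SD, computed separately per campaign, cut at about 18% in these data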;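 further: inhibitors lower polarization as less probe binds the enzyme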
PREPL inh: inhibits the human prolyl oligopeptidase-like enzyme | inhibition, % at 5.96 µM | hit rate 0.68% among 320,000 | AID 2751 | recombinant PREPL, fluorescence polarization activity-based probe | Q4J6C6
Target sequence (Q4J6C6 whole entry, looked up): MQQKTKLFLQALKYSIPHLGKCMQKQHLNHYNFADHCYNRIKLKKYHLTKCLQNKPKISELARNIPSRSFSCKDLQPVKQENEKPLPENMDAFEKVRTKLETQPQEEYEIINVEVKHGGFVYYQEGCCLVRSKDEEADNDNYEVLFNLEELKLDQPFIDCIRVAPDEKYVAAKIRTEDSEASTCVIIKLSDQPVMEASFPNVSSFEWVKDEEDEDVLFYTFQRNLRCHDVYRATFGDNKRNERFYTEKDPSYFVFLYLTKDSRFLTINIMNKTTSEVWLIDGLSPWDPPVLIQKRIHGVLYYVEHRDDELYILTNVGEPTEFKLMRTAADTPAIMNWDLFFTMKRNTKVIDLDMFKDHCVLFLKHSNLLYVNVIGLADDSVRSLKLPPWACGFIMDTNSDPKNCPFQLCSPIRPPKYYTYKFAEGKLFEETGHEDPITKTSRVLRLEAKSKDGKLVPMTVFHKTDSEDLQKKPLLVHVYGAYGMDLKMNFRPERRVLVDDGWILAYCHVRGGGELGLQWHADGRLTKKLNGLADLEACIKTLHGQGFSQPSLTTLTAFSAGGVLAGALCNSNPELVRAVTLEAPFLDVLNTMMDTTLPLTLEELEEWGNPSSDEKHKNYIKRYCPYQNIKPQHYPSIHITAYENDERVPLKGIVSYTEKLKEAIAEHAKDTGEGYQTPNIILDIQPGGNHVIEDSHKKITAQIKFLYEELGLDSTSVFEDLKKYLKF
PME-1 inh: PME-1 (human) inhibition | hit rate 0.53% among 320,000 | inhibition, % at 5.9 µM | recombinant PME-1, FP-Rh probe fluorescence polarization;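 active means inhibition above the campaign mean of all compounds plus 3 SD, cut at about 26% in these data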;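 further: competitive labeling of PME-1 active site by serine hydrolase directed probe; inhibitors block probe labeling so polarization falls and inhibition rises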
PREPL inh cf: human PREPL inhibition, confirmation; shares compounds with PREPL inh; inhibition, % at 5.96 µM; hit rate 67% among 2,000; recombinant PREPL, fluorescence polarization activity probe
Each line names hits and unclear results; the compound was inactive in the other large screens (follow-up assays come after a bar, where shown). Only some compounds are listed: those with a hit (about 1.9% of all), similar ones and a draw of the others. Unless noted, no stated cut-off is given here; in the data, active means inhibition above about 43%; inactive means the rest.

CC(C)(CNC(=O)c1ccc(S(=O)(=O)Nc2ccc(Cl)cc2)cc1)N1CCOCC1	none (no result: GSTO1 counter, Fam108B counter)
COc1cc(-c2nnc3sc(Cc4ccc(Cl)cc4)nn23)cc(OC)c1OC	PREPL inh 53.7 | PREPL inh cf 52.5
C#CCOCCOCCOCCNc1nc(N2CCN(C(=O)CCCCCCCCCCNC(=O)Cn3cc(C[C@@H](C)O)nn3)CC2)nc(N2CCN(C(=O)CCCCCCCCCCNC(=O)[C@H](CCCN=C(N)N)n3cc(C[C@@H](C)CC)nn3)CC2)n1	PREPL inh 48 | PREPL inh cf inactive
CCOc1ccc(N(CC(=O)NCc2ccccc2C)S(C)(=O)=O)cc1	none
COc1ccc(C(=O)OCCc2sc[n+](CC(=O)c3ccccc3)c2C)cc1	none
Cc1cc(N2CCN(C)CC2)nc2ccc(NC(=O)CCC(=O)N3CCN(c4ccc([N+](=O)[O-])cc4)CC3)cc12	PREPL inh 66 | PREPL inh cf 60
C[C@H]1COC(=O)[C@H](Cc2ccc(F)cc2)C/C=C\C[C@H](CC(=O)N(CCO)Cc2ccccc2)C(=O)N1	none (no result: LYPLA2 inh, LYPLA1 inh, GSTO1 counter, Fam108B counter, PME-1 inh)
C#Cc1ccc([C@@H]2C=C(C(=O)N3CCOCC3)O[C@H](OCc3ccc(CO)cc3)C2)cc1	PREPL inh 44.6 | PREPL inh cf 43.8
CSc1ccccc1NC(=O)Cn1c([N+](=O)[O-])cnc1C	none
COc1ccc2sc(-c3ccc(N(C)C)cc3)c(C#Cc3cncn3C)c2c1	PREPL inh 46.5 (no result: LYPLA2 inh, LYPLA1 inh, GSTO1 counter, Fam108B counter, PME-1 inh) | PREPL inh cf inactive
CC(C)n1cnc2c(NCc3ccccc3)cc(N[C@H](C)CO)cc21	PREPL inh 61 (no result: LYPLA2 inh, LYPLA1 inh, GSTO1 counter, Fam108B counter, PME-1 inh) | PREPL inh cf inactive
COc1ccc2c(c1)O[C@@H](c1cccc(C(F)(F)F)c1)[C@H](O)C2=O	none
COc1ccc(C(=O)c2no[n+]([O-])c2C(=O)c2ccc(OC)cc2)cc1	none
Cc1c(N)cccc1N	PREPL inh 50 (no result: GSTO1 counter, Fam108B counter) | PREPL inh cf inactive
CCC(COC)Oc1cc(NCc2ccccc2)c2ncn(C(C)C)c2c1 (stereo not given)	PREPL inh 52 (no result: GSTO1 counter, Fam108B counter) | PREPL inh cf inactive
CC(=O)Nc1ccc(OCC(O)CN2CCN(c3ccc(C)c(Cl)c3)CC2)cc1 (stereo not given)	PREPL inh 44 | PREPL inh cf inactive
Cc1sc(NC(=O)c2ccccc2)c(C(c2ccc(Cl)cc2)N2CCN(CCO)CC2)c1C (stereo not given)	PREPL inh 48.2 | PREPL inh cf inactive
COc1cc(C(=O)NCC(=O)N/N=C/c2cccnc2)cc(OC)c1OC	none
CN(Cc1ccc(Cl)cc1)C(=O)CNC(=O)C12CC3CC(CC(C3)C1)C2	none (no result: GSTO1 counter, Fam108B counter)
COc1cc2nc(Nc3ccc(C)c(C)c3)nc(N)c2cc1OC	PREPL inh 52 | PREPL inh cf 51
CNCc1ccccc1Sc1cccc(O)c1	none
COc1ccc(C)cc1NC(=O)CNC(C)C(=O)Nc1ccc(C(C)=O)cc1 (stereo not given)	none
Cn1c(N)c(C(=O)COC(=O)CNC(=O)c2ccc(Cl)cc2Cl)c(=O)n(C)c1=O	none (no result: LYPLA2 inh, LYPLA1 inh, GSTO1 counter, Fam108B counter, PME-1 inh)
COc1ccc(NC(=O)c2sc3ncn(CC(=O)N4CCN(c5ccccn5)CC4)c(=O)c3c2C)cc1OC	PREPL inh 58.4 | PREPL inh cf 49.3
CCN(CC)c1ccc(S(=O)(=O)N2CCOCC2)cc1NC(=O)Nc1ccccc1	none (no result: LYPLA2 inh, LYPLA1 inh, GSTO1 counter, Fam108B counter, PME-1 inh)
COc1ccc(/C=N/Nc2cc(C)nc3c(C)cccc23)cc1	PREPL inh 47.6 | PREPL inh cf 47.1
Cc1occc1-c1nnc(SCc2nc3ccccc3c(=O)n2CC#N)n1C	PREPL inh 43 | PREPL inh cf inactive
O=C(c1ccccc1)N1CCN(c2ncnc3sc4c(c23)CCC4)CC1	none
CC(=O)c1c2c3c(cccc3n(C)c1=O)C(=O)c1ccccc1-2	none
O=C(CSc1ccc([N+](=O)[O-])cn1)Nc1ccc2[nH]c(=O)[nH]c2c1	none
O=C(NC1CC1)C1=C[C@@H](c2ccc(C(F)(F)F)cc2)C[C@@H](OCc2ccc(CO)cc2)O1	PREPL inh 47.1 | PREPL inh cf inactive
Cc1ncc([N+](=O)[O-])n1CC(=O)Nc1ccc(OC(F)(F)Cl)cc1	none
COc1cc(/C=C2/C(=O)NN(c3ccc(Cl)cc3)C2=O)ccc1OC(=O)c1ccco1	none
COc1ccc(OCC(=O)NNc2c3ccccc3nc3ccccc23)cc1	PREPL inh 43.7 | PREPL inh cf 50.2
CN1CCN(C(=O)C2=C[C@H](c3ccc(C(F)(F)F)cc3)C[C@H](OCCCCO)O2)CC1	none
O=C(O)c1ccccc1NS(=O)(=O)c1ccc(NN=Cc2cccc(Cl)c2)c([N+](=O)[O-])c1	PREPL inh 53 (no result: LYPLA2 inh, LYPLA1 inh, GSTO1 counter, Fam108B counter, PME-1 inh) | PREPL inh cf 45
O=C(O)c1cc(O)c2c(c1)[C@H]([C@H]1c3cc(C(=O)O)cc(O)c3C(=O)c3c(O[C@@H]4O[C@H](CO)[C@@H](O)[C@H](O)[C@H]4O)cccc31)c1cccc(OC3O[C@H](CO)[C@@H](O)[C@H](O)[C@H]3O)c1C2=O (stereo not given in full)	LYPLA2 inh 75.0, GSTO1 counter 71.5, Fam108B counter 96.5, PREPL inh 105.2, PME-1 inh 71.1 | PREPL inh cf 92.0
Cc1c(CCOC(=O)c2ccc([N+](=O)[O-])cc2)sc[n+]1CC(=O)c1ccccc1	PREPL inh 62.8 | PREPL inh cf inactive
CCOC(=O)c1sc2nc(N3CCOCC3)c3c(c2c1N)CC(C)(C)N(C)C3	none
COc1ccc(CC(=O)Nc2cccc(-c3nnc(-c4cccc(C)c4)o3)c2)cc1OC	none
Cc1nc2cc(N)ccc2n1C1CCCCC1	PREPL inh 48.8 | PREPL inh cf inactive
CC1(C)CCCN(Cc2c(O)ccc3c(=O)c(-c4nc5ccccc5s4)c(N)oc23)C1	PREPL inh 43.6 | PREPL inh cf inactive
Cc1ccc(C)n1-c1ccc(C(=O)NN)s1	PREPL inh 56.5 | PREPL inh cf inactive
COc1ccc(C2CC(c3ccccc3)Nc3nc(N)nn32)cc1 (stereo not given)	none
CC(C)(C)[C@@H]1COC(=O)[C@H](Cc2ccc(F)cc2)CC/C=C\C[C@@H](CC(=O)NCCO)C(=O)N1	PREPL inh 49.0 (no result: LYPLA2 inh, LYPLA1 inh, GSTO1 counter, Fam108B counter, PME-1 inh) | PREPL inh cf inactive
CN1CCN(C(c2cccc(C(F)(F)F)c2)c2nnnn2C(C)(C)C)CC1 (stereo not given)	PREPL inh 43.4 | PREPL inh cf inactive
CCOc1cccc2cc(C(=O)NCc3ccc(F)cc3)c(=N)oc12	none
NCCCn1c(C(=O)c2cc(Cl)c(N)c(Cl)c2)c2ccc([N+](=O)[O-])cc2[n+]1[O-]	PREPL inh 61.2 | PREPL inh cf 69.5
O=S(=O)(c1cccs1)N1CN(Cc2ccc(Cl)cc2)c2nc3ccccc3nc21	none
CC(C)Nc1ccc(Nc2ccnc3cc4ccccc4cc23)cc1	PREPL inh 60 | PREPL inh cf 62
COc1cccc(C2CC(c3ccc(C(C)C)cc3)n3nc(N)nc3N2)c1 (stereo not given)	none
